PubChem BioAssay (NCI)
This is part of a sample that, as a whole, favours compounds with a hit. Of some 83,000 tested, about 20% had one in any assay.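 For each line, cells grew in 96-well plates with the test compound present at a single concentration for 48 hours.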 Active and inactive are the calls of the source.

These compounds were tested on SK-MEL-2 melanoma (assay: NCI-60 one-dose screen, 48 h (100 = growth as untreated, 0 = no growth, -100 = all killed)). Conditions: 10 µM unless noted.
Procedure: Growth inhibition of the SK-MEL-2 human tumor cell line is measured as a screen for anti-cancer activity. Cells are grown in 96 well plates and exposed to the test compound for 48 hours. Compounds are tested at a single concentration, which is 10^-5 M for most compounds. The reported endpoint is percent growth (GI% or GIPRCNT), where numbers from 0 - 100% represent growth inhibition, and numbers from -100% - 0 represent cell death. For example, a value of 40 represents 60% growth inhibition. A value of 0 means no net growth occurred over the course of the experiment. A value of -40 indicates 40% of cells at the beginning of the experiment died by the end of the experiment. A value of -100 means all cells are dead at the end of the experiment.
NCI-60 Human Tumor Cell Lines Screen was performed using the standard one-dose NCI protocol, which is described in more detail at https://dtp.cancer.gov/discovery_development/nci-60/default.htm.
Compounds with GIPRCNT values below 10 were considered active. Activity score was based on GIPRCNT using the following formula: […]
Score is 0 for GIPRCNT values of 100 or above, 50 for GIPRCNT values of 0, and 100 for GIPRCNT values of -100.

Compound	growth
Cc1occc1-c1n[nH]c(=S)n1N1C(=O)CSC1=S	107% (inactive)
COc1cc2ncn3c(=O)c4c5c(sc4nc3c2cc1OC)CCCC5	91.4% (inactive)
O=C1NC(=Nc2ccc(Cl)cc2)S/C1=C\c1cn(-c2ccccc2)nc1-c1ccccc1	103% (inactive)
CC(=O)O[C@]1(C(C)=O)CCC2C3C[C@H](C)C4=CC(=O)CC[C@]4(C)C3CC[C@@]21C (stereo not given in full)	98.1% (inactive)
Cc1ccc(/C=C/c2c(C(=O)/C=C/c3ccc(Cl)cc3)c(C)nc3ccccc23)cc1	8.94% (active)
O=c1ssc(Cl)c1-c1ccccc1	155% (inactive)
COC1=CC(=O)C[C@@H](C)[C@]12Oc1c(Cl)c(OC)cc(OC)c1C2=O	82.7% (inactive)
O=C(Cc1ccc(F)c(F)c1)Nc1cc(C2(C(F)(F)F)CC2)nn1Cc1ccccc1	-32.9% (active)
CCN1C(=O)N(CC)C2Nn3c(s/c(=C4\C(=O)N(C)c5ccccc54)c3=O)=NC21 (stereo not given)	48.2% (inactive)
COc1ccc(NC(=O)CSc2nc(C)c(C(C)=O)n2-c2ccc([N+](=O)[O-])cc2)cc1	89.3% (inactive)
CSc1n(Cc2ccc3ccccc3c2)c(C)c[n+]1Cc1ccc2ccccc2c1	-25.7% (active)
C#CCOc1nc(C)cc(C)c1C#N	111% (inactive)
CN1C(=O)N(C)C2C1NN=c1s/c(=C\c3ccccc3)c(=O)n12 (stereo not given)	48.4% (inactive)
O=c1[nH]nc(-c2ccccc2)c2c(-c3ccccc3)onc12	30.7% (inactive)
COc1cccc(-c2nn(-c3ccccc3)cc2-c2ccnc(NCCNC(=O)Nc3cccc(C(F)(F)F)c3)c2)c1	-25.2% (active)
c1ccc(-c2nc([P+](c3ccccc3)(c3ccccc3)c3ccccc3)c(N3CCOCC3)o2)cc1	-25.3% (active)
C[C@H](NC(=O)[C@@H]1CSSC[C@@H](NC(=O)c2nc3ccccc3cc2O)C(=O)NCC(=O)N1C)c1ccccc1	62.2% (inactive)
Cc1ccccc1NC(=O)N/C(N)=N/c1nc(-c2cccc([N+](=O)[O-])c2)cs1	37.3% (inactive)
O=S(=O)(NCCCNc1cc(-c2c(-c3cccc(O)c3)nc3sccn23)ccn1)c1cccc(Cl)c1	63.7% (inactive)
COc1ccc2c(c1)O/C(=C/c1ccc(OCC(=O)c3ccccc3)cc1)C2=O	108% (inactive)

Compound	growth
CCN(CC)Cc1cccc(C(=O)OC)c1	100% (inactive)
N#C/C(=C\c1ccc(Br)cc1)n1nnc2cc(F)c(F)cc21	29.5% (inactive)
COC1=C(OC)C(=O)C(OC)=C(OC)C1=O	118% (inactive)
Cc1cc(NCc2cc(Nc3ccnc4cc(Cl)ccc34)ccc2F)nc(N2CCSCC2)n1	47.6% (inactive)
CN(C)CCC=C1c2ccccc2C(C)(C)c2ccccc21	74.4% (inactive)
CCN(CC)CCCC(C)Nc1c2ccc(Cl)cc2nc2ccc(O)cc12 (stereo not given)	52.6% (inactive)
N#Cc1c(-c2cccc(Cl)c2)cc(-c2cccc(F)c2)[nH]c1=O	102% (inactive)
Cn1cc(-c2csc(-c3ccccc3)n2)c2cccnc21	-48.2% [100 µM] (active)
Cc1c(C)c2c(c(C)c1OCC(=O)O)CC[C@@](C)(CCC[C@@H](C)CCC[C@@H](C)CCCC(C)C)O2	-26.6% [50 µM] (active)
CCOC(=O)/C=C/c1cc2cc(-c3csc4ccccc34)ccc2[nH]1	101% (inactive)
Nc1ccc2c(c1)c(N)nn2C(=O)Nc1ccc(Cc2ccccc2)cc1	73.7% (inactive)
CCn1c(C)nc2cc(C(N)=O)ccc21	96% (inactive)
Cc1c(C(=O)NC(Cc2ccccc2)C(O)C(=O)NCc2ccc(F)cc2)[nH]c2ccccc2c1=O (stereo not given)	108% (inactive)
O=c1c2c3c(sc2nc(N/N=C/c2ccc(Br)cc2)n1Cc1ccccc1)CCCC3	102% (inactive)
COc1ccc2[nH]c(O)c(/C=c3/cc4c(c(-c5ccc(F)c(OC)c5)n3)=Nc3ccccc3-4)c2c1	96.3% (inactive)
COc1cc2c(cc1-c1c(C)noc1C)ncc1nc(C3CCC(F)(F)CC3)n(C3CCC(OC(F)F)CC3)c12 (stereo not given)	46% (inactive)
Cc1cc(NCc2cc(Nc3ccnc4cc(Cl)ccc34)ccc2F)nc(Cl)n1	54.6% (inactive)
Cc1cccc(Cc2cnc(NC(=O)/C=C/c3ccco3)s2)c1	30.8% (inactive)
CC1=C(SCCC(=O)OC(C[Se]C2=C(C)C(=O)c3ccccc3C2=O)C(=O)NCCCCCC(=O)OCc2ccccc2)C(=O)c2ccccc2C1=O (stereo not given)	23.3% (inactive)
COC(=O)c1c2c(c(C)[n+]([O-])c1C)C(=O)C(NCc1ccc(F)cc1)=CC2=O	30.6% (inactive)
